The text below walks through data of PubChem BioAssay (Tox21).

Molecules are shown by their SMILES. Results filed as inconclusive are left out. A number with no mark means an inactive call. Active and inactive are the calls of the source. Unless noted, calls follow the shape of the dose curve; as a rule, active = well fitted curve in the direction sought with a large enough effect in the repeat runs; inconclusive = weak or mixed curves; inactive = no such curve, though single readings can be large; an effect the other way counts as inactive or inconclusive.

Assay [1] is described as follows: qHTS assay to identify small molecule antagonists of the vitamin D receptor (VDR) signaling pathway - cell viability counter screen (AID 743225). Also: nearly all actives have a fitted effect of over 50% in size. An outline of the steps:
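Luminescent cell viability (CellTiter-Glo) in VDR-bla HEK 293T cells after 16 h compound exposure at 37C in the presence of 3 nM final 1-alpha,25-dihydroxy vitamin D3.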

Assay [2] is described as follows: qHTS assay to identify small molecule agonists of the NFkB signaling pathway (AID 1159509; active = well fitted curve in the direction sought with a large enough effect in the signal ratio in the repeat runs, not every such curve was filed as active; the % refers to the signal ratio). An outline of the steps: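 After overnight attachment, reporter cells received test compounds, DMSO or positive controls and were incubated 5 hr at 37 C. FRET substrate was then added for 1.5 hr at room temperature before dual-emission fluorescence reading.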
(In qHTS, concentration-response curves come from the screen itself.)

Assay [3] is described as follows: qHTS assay to identify small molecule agonists of the NFkB signaling pathway - cell viability counter screen (AID 1159515; calls by dose curve; also: nearly all actives have a fitted effect of over 55% in size). In a few lines:
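Multiplexed viability readout: after the 5 hr compound exposure and 1.5 hr FRET substrate step, CellTiter-Glo reagent went into the same NFkB-bla ME-180 wells; ATP luminescence was measured after 30 min at room temperature.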

The nature of assay [4]: qHTS assay to identify small molecule antagonists of the retinoid-related orphan receptor gamma (ROR-gamma) signaling pathway - cell viability counter screen (AID 1159520). Also: nearly all actives have a fitted effect of over 50% in size. In a few lines: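 Tet-on ROR gamma CHO cells (1,000/well) were plated 4 hr, given compounds in DMSO for 2 hr at 37 C, then induced with 1 uM final doxycycline for 16 hr. Viability was read as ATP by CellTiter-Glo luminescence after 30 min.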

Assay [5] concerns the target Nuclear receptor ROR-gamma (Homo sapiens) (UniProt P51449). Nature of the assay: qHTS assay to identify small molecule antagonists of the retinoid-related orphan receptor gamma (ROR-gamma) signaling pathway (AID 1159521;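 also: CHO cells with doxycycline inducible ROR-gamma driving an RORE luciferase reporter; top concentration of the series differs between compounds; nearly all actives have a fitted effect of over 50% in size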). In a few lines: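 CHO cells expressing RORγ under a TET-on promoter, luciferase under RORE control. Dox 1 uM final, 16 h; compounds added 2 h prior. Luminescence decrease measured.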

Assay [6] is described as follows: qHTS assay to identify small molecule agonists of the AP-1 signaling pathway - cell viability counter screen (AID 1159525; calls by dose curve; also: nearly all actives have a fitted effect of over 55% in size). An outline of the steps: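 ME-180 AP-1-bla, 2500 cells/well, Opti-MEM + 0.5% dialyzed FBS; overnight 37 °C; cpd 15-pt titration, 5 h 37 °C; CellTiter-Glo 30 min RT; luminescence read; normalised to TOAB and DMSO controls.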
The nature of assay [7]: qHTS assay to identify small molecule agonists of the AP-1 signaling pathway (AID 1159526; calls by dose curve; also: potency is read from the fitted curve at half-maximal effect).
Assay [8] addresses Retinoic acid receptor RXR-alpha (Homo sapiens) (UniProt P19793). In words: qHTS assay to identify small molecule agonists of the RXR signaling pathway (AID 1159527; calls by dose curve; also: nearly all actives have a fitted effect of over 35% in size). In a few lines:
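Beta-lactamase reporter assay, agonist format. Engineered HEK 293T line, charcoal-stripped FBS at 2%, overnight (16 hr) exposure, fluorescence at 460 and 530 nm after 405 nm excitation.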

The nature of assay [9]: qHTS assay to identify small molecule agonists of the RXR signaling pathway - cell viability counter screen (AID 1159529).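 Also: HEK 293T cells carrying an RXR-alpha UAS beta-lactamase reporter; nearly all actives have a fitted effect of over 50% in size.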 An outline of the steps: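 Same-well viability check after the LiveBLAzer FRET read: CellTiter-Glo added, luminescence measured after 30 min at room temperature. Reporter HEK 293T cells had been treated with compounds for 16 hr following a 5 hr preincubation.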

Assay [10] is described as follows: qHTS assay to identify small molecule antagonists of the retinoid acid receptor (RAR) signaling pathway - cell viability counter screen (AID 1159551). Also: nearly all actives have a fitted effect of over 35% in size. Also: potency is read from the fitted curve at half-maximal effect. In a few lines:
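Cytotoxicity counter screen in C3RL4 cells: 6 h compound exposure with 1 uM retinol (final), viability from cellular ATP by luminescence.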

Assay [11] can be described thus: qHTS assay to identify small molecule agonists of the retinoic acid receptor (RAR) signaling pathway (AID 1159553). To be noted: C3RL4 RARE luciferase reporter, agonist, 6 h; activation: at 73.3 µM (top of the series). An outline of the steps: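 Agonist activity was scored in C3RL4 cells bearing a retinoic acid response element luciferase construct. Cells were treated with compounds for 6 hr at 37 C, and luciferase signal was measured as luminescence.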

A short description of assay [12]: qHTS assay to identify small molecule antagonists of the retinoic acid receptor (RAR) signaling pathway (AID 1159552; also: nearly all actives have a fitted effect of over 50% in size). An outline of the steps:
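Readout: luciferase luminescence, 30 min post-reagent at RT. Setup: C3RL4 RARE reporter cells, compounds plus retinol 1 uM final, 6 hr incubation at 37 C and 5% CO2.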

A short description of assay [13]: qHTS assay to identify small molecule agonists of the endoplasmic reticulum stress response signaling pathway - cell viability counter screen (AID 1159517; calls by dose curve). An outline of the steps:
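Luminescence readout: CellTiter-Glo, 30 min RT, same wells as the ESRE-bla reporter read. HeLa ESRE-bla, 1,500 cells/well, o/n 37 C; cpd 5 hr 37 C/5% CO2.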

Sequence of Retinoic acid receptor RXR-alpha (Homo sapiens) (P19793 whole entry, looked up): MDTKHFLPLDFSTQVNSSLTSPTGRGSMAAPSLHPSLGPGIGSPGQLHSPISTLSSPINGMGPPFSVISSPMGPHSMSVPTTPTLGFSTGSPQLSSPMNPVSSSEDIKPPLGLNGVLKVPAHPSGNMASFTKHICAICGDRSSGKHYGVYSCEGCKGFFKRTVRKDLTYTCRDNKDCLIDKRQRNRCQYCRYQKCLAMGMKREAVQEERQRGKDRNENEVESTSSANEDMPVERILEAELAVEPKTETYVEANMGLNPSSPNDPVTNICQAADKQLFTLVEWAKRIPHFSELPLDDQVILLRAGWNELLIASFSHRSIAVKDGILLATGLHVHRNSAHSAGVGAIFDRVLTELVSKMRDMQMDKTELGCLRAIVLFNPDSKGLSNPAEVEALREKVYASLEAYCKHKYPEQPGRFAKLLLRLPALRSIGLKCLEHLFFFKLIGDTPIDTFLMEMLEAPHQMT

With `O=C1Cc2cc(Cl)ccc2N1`, the Potency result in assay [1], in [2], in assay [3], in [4], in [5] and in assay [6] was “inactive” each time. For the same molecule, the Potency entry in [7], in assay [8], in assay [9], in assay [10] and in [11] was “inactive” each time.

`CCOC(=O)/C=C/C(=O)OCC`: the Potency entry in [1], in [2], in assay [3], in [4], in assay [5] and in assay [6] was “inactive” in each case. The Potency result in assay [7], in assay [8], in assay [9], in [10] and in assay [12] was “inactive” each time.

Take `O=C(Cn1ccnc1[N+](=O)[O-])NCCO`: the Potency result in assay [1], in [2], in assay [3], in assay [4], in assay [5] and in [6] was “inactive” in each case. Moreover, the Potency result in assay [7], in [8], in assay [9], in assay [10], in [12] and in [11] was “inactive” in each case.

For the molecule `CCOc1cccc(-n2cc(C(=O)N3CCN(c4cc(C(=O)O)c5ccccc5c4)CC3)nc2-c2ccc(C)cc2)c1`, the Potency result in [2], in assay [3], in [13], in assay [9], in [10] and in [12] was “inactive” throughout. In addition, in [11], the Potency result was “inactive”.

As to `Clc1cc(Cl)nc(Cl)n1`, the Potency entry in assay [1], in [2], in assay [3], in assay [4], in [5] and in [6] was “inactive” throughout. Moreover, the Potency entry in assay [7], in assay [8], in assay [9], in [10], in assay [12] and in assay [11] was “inactive” in each case.

On to `CC(C)C=O`, for which the Potency result in [1], in assay [2], in assay [3], in assay [4], in [5] and in assay [7] was “inactive” in each case. Besides, the Potency result in assay [9], in assay [10], in assay [12] and in [11] was “inactive” in each case.

`CC(=O)OCCN(CCOC(C)=O)c1ccc(N=Nc2ccc([N+](=O)[O-])cc2C#N)cc1`: the Potency result in assay [1], in assay [2], in [3], in assay [13], in [5] and in assay [6] was “inactive” throughout. For the same molecule, the Potency entry in [7], in [9] and in [12] was “inactive” in each case. The Potency in assay [10] is 48.6 µM (active).

`CCCCC(CC)COP(=O)(O)O` (centres undefined): the Potency result in assay [1], in assay [2], in assay [3], in assay [4], in [5] and in assay [9] was “inactive” throughout. Besides, the Potency entry in assay [10], in [12] and in assay [11] was “inactive” in each case. Besides, the Potency in [7] was 39.6 µM (active).

For the molecule `O=C(O)c1ccc(OCCCOc2ccc(C(=O)O)cc2)cc1`, the Potency entry in assay [2], in assay [3], in assay [13], in assay [6], in [7] and in [8] was “inactive” each time. In addition, the Potency entry in assay [9] and in assay [10] was “inactive” in each case.

Regarding `CCOC(=O)OC(C)OC(=O)[C@@H]1N2C(=O)[C@@H](NC(=O)[C@H](N)c3ccccc3)[C@H]2SC1(C)C` (some centres undefined), the Potency entry in assay [1], in [2], in assay [3], in assay [13], in assay [5] and in assay [6] was “inactive” each time. Further, the Potency entry in assay [8], in assay [9], in assay [10], in assay [12] and in assay [11] was “inactive” in each case.

On to `COC(=O)CS`, for which the Potency entry in assay [1], in [2], in assay [3], in assay [5], in [6] and in assay [9] was “inactive” each time. The Potency entry in assay [10] was “inactive”.
